PubChem BioAssay (Tox21)
Results filed as inconclusive are left out. A call without a number means that no potency is given here. Calls of active or inactive are those of the source. Unless noted, calls follow the shape of the full dose curve.

Legend:
[1] = qHTS assay to identify small molecule antagonists of the sonic hedgehog signaling (Shh) pathway (AID 1259369); also: nearly all actives have a fitted effect of over 45% in size; also: potency is read from the fitted curve at half-maximal effect
In short: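 Conditioned medium drives Shh signalling in 3T3Gli1-Luc cells; compounds in DMSO co-applied, 24hr at 37 C, then luciferase luminescence.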

[2] = target: Estrogen receptor beta (Homo sapiens) (UniProt Q92731); experiment: qHTS assay to identify small molecule agonists of the estrogen receptor beta (ER-beta) signaling pathway (AID 1259377; active = well fitted activation curve with a large enough effect in the signal ratio in the repeat runs, not every such curve was filed as active; the % refers to the signal ratio)
In short: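 Beta-lactamase reporter readout: fluorescence of LiveBLAzer B/G FRET substrate after 2 h at room temperature, following 16 h compound treatment of ER-beta-UAS-bla HEK293T cells at 37C in 2% charcoal-stripped FBS medium.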

[3] = target: Estrogen receptor beta (Homo sapiens) (UniProt Q92731); experiment: qHTS assay to identify small molecule antagonists of the estrogen receptor beta (ER-beta) signaling pathway (AID 1259378; active = well fitted inhibition curve with a large enough effect in the signal ratio in the repeat runs, not every such curve was filed as active; the % refers to the signal ratio; also: potency is read from the fitted curve at half-maximal effect)
In short: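 ER-beta-UAS-bla HEK293T (GripTite) cells in 2% charcoal-stripped FBS medium were preincubated 6 hr at 37C, dosed with compound, then stimulated with 1 nM E2 (final) for 16 hr; beta-lactamase reporter read by B/G FRET fluorescence after 2 hr substrate loading.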

[4] = qHTS assay to identify small molecule agonists of the androgen receptor (AR) signaling pathway in the presence of an antagonist - cell viability counter screen (AID 1259379; active = well fitted curve in the direction sought with a large enough effect in the repeat runs; an effect the other way counts as inactive or inconclusive; also: nearly all actives have a fitted effect of over 25% in size; also: potency is read from the fitted curve at half-maximal effect)
In short: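 A CellTiter-Fluor read-out measured viability of MDA-kb2 reporter cells (MMTV promoter with AR and GR response elements). Treatment: nilutamide 3.0uM final with compounds at 15 concentrations, 16 hr, 37C, 0% CO2.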

[5] = qHTS assay to identify small molecule agonists of the estrogen receptor beta (ER-beta) signaling pathway - cell viability counter screen (AID 1259380; active = well fitted curve in the direction sought with a large enough effect in the repeat runs; an effect the other way counts as inactive or inconclusive; also: nearly all actives have a fitted effect of over 30% in size; also: potency is read from the fitted curve at half-maximal effect)
In short: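 Cells used were ER-beta-UAS-bla HEK293T in medium with 2% charcoal-stripped FBS. They were treated for 16 hr at 37C. Viability came from CellTiter-Glo luminescence.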

[6] = qHTS assay to identify small molecule antagonists of the estrogen receptor beta (ER-beta) signaling pathway - cell viability counter screen (AID 1259382; active = well fitted curve in the direction sought with a large enough effect in the repeat runs; an effect the other way counts as inactive or inconclusive; also: nearly all actives have a fitted effect of over 55% in size; also: potency is read from the fitted curve at half-maximal effect)
In short: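 Agonist-stimulated (1nM E2) ER-beta-UAS-bla HEK293T cells are incubated with library compounds for 16 hr at 37C. Cell viability is then assessed in the reporter-assay wells by adding CellTiter-Glo and reading luminescence after 30 min.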

[7] = target: Estrogen receptor (Homo sapiens) (UniProt P03372); experiment: qHTS assay to identify small molecule agonists of the estrogen receptor alpha (ER-alpha) signaling pathway in the presence of an antagonist (AID 1259383); also: top concentration of the series differs between compounds; nearly all actives have a fitted effect of over 15% in size
In short: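 Using VM7Luc4E2 cells seeded 24hr before treatment, antagonist ICI-182,780 (10.0nM final) was added, followed by compounds at 15 concentrations. Plates incubated 22hr; ONE-Glo luminescence quantified reporter activity.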

[8] = qHTS assay to identify small molecule agonists or antagonists of the thyroid stimulating hormone receptor (TSHR) signaling pathway - wild type cell line counter screen (AID 1259384)
In short: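 Wild-type HEK293 cells were plated 18 h at 37 C/5% CO2, pin-dosed with compound plus Ro20-1724 medium, held 30 min at room temperature, then given cAMP-d2 and anti-cAMP-cryptate; fluorescence was read after 1 h. Fifteen concentrations, triplicate.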

[9] = target: Thyrotropin receptor (Homo sapiens) (UniProt P16473); experiment: qHTS assay to identify small molecule antagonists of the thyroid stimulating hormone receptor (TSHR) signaling pathway (AID 1259385); also: nearly all actives have a fitted effect of over 20% in size; also: potency is read from the fitted curve at half-maximal effect
In short: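 TSHR-HEK293 cells were plated and held 18 h at 37C/5% CO2, then given compound plus Ro20-1724 and stimulated with TSH at 1.5 ng/mL final. After 30 min at room temperature, cAMP was detected with cAMP-d2/anti-cAMP-cryptate (1 h) by fluorescence.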

[10] = target: Androgen receptor (Homo sapiens) (UniProt P10275); experiment: qHTS assay to identify small molecule agonists of the androgen receptor (AR) signaling pathway in the presence of an antagonist (AID 1259381); also: nearly all actives have a fitted effect of over 15% in size; also: potency is read from the fitted curve at half-maximal effect
In short: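 Using human MDA-kb2 cells with an MMTV promoter–luciferase construct (AR and GR response elements), agonist activity is scored under 3.0uM nilutamide (final) co-treatment; 16hr incubation, 37C, luminescence readout via ONE-Glo.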

Sequence of Thyrotropin receptor (Homo sapiens) (P16473 whole entry, looked up): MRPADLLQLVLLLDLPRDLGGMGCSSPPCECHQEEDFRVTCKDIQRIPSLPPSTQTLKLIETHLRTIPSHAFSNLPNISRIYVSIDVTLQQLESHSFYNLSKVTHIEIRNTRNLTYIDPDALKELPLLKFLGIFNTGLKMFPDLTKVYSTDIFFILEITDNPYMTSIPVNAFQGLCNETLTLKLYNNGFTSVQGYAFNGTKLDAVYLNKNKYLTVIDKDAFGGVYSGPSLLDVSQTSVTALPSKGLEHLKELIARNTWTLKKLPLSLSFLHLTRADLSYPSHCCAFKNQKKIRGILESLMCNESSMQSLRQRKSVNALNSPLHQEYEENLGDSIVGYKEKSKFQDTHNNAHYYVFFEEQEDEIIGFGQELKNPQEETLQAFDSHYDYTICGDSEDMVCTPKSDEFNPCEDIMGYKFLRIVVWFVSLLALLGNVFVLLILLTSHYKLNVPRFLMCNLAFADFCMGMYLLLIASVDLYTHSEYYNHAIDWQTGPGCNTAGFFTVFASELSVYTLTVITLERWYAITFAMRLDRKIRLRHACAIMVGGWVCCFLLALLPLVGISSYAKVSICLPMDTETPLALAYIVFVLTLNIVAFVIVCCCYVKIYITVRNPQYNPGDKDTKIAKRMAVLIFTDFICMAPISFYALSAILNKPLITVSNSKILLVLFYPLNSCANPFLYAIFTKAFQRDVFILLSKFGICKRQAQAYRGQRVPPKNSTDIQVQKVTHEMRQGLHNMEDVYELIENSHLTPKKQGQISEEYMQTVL
Sequence of Androgen receptor (Homo sapiens) (P10275 whole entry, looked up): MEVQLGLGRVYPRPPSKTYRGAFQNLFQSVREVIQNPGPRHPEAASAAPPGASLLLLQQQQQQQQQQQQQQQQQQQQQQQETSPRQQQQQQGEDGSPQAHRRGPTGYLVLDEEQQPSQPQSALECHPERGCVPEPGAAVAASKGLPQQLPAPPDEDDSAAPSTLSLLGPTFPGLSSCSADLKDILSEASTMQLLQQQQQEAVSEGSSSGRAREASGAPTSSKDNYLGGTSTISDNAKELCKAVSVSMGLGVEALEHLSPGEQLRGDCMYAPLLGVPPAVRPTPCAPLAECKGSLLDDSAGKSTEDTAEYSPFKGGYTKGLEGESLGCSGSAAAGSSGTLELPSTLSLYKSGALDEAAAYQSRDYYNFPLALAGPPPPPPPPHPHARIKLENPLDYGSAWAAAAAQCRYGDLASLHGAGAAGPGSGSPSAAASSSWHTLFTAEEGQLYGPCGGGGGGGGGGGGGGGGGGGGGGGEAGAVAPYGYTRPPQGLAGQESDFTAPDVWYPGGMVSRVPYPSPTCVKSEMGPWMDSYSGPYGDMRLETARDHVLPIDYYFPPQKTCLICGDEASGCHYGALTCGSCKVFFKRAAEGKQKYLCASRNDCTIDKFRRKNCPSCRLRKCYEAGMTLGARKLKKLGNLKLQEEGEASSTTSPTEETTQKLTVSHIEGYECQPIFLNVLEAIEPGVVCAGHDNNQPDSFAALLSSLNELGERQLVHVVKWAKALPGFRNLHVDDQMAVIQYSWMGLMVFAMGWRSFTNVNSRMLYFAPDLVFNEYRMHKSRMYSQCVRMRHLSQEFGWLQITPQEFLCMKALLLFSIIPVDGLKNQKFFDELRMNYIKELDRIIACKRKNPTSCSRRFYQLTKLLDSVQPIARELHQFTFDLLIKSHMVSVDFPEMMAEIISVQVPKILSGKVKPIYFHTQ
Sequence of Estrogen receptor (Homo sapiens) (P03372 whole entry, looked up): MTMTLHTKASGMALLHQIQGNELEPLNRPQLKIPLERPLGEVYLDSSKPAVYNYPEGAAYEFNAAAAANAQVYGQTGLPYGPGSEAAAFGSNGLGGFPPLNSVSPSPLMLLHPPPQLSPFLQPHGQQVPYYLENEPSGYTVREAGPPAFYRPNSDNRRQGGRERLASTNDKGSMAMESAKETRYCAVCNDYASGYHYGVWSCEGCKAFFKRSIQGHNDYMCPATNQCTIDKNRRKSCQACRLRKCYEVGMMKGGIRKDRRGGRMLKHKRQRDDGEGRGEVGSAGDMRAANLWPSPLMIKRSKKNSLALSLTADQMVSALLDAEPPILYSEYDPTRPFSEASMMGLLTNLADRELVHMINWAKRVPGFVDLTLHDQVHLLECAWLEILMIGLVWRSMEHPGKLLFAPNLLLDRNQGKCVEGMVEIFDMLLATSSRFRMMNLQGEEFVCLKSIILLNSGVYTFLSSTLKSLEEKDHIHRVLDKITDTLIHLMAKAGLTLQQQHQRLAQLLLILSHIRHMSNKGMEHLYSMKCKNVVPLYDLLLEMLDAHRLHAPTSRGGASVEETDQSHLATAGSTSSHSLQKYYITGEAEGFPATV
Sequence of Estrogen receptor beta (Homo sapiens) (Q92731 whole entry, looked up): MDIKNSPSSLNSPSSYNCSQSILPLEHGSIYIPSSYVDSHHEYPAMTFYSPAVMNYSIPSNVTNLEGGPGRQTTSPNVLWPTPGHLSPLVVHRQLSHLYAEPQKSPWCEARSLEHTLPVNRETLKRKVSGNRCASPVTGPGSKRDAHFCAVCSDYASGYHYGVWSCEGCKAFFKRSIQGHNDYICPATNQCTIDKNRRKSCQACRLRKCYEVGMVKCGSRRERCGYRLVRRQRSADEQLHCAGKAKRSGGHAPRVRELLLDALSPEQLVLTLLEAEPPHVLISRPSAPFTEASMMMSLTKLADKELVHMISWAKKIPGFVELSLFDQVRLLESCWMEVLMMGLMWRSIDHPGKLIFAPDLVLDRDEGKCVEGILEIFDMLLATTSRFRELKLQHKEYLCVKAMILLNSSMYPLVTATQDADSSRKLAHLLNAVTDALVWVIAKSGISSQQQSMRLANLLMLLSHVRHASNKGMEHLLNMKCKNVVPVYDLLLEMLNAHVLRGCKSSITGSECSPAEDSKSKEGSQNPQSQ

| SMILES | Potency [1] | Potency [2] | Potency [3] | Potency [4] | Potency [5] | Potency [6] | Potency [7] | outcome [8] | Potency [9] | Potency [10] |
| --- | --- | --- | --- | --- | --- | --- | --- | --- | --- | --- |
| CCC(=O)OC/C=C/c1ccccc1 | inactive | inactive | inactive | inactive | inactive | inactive | inactive |  |  |  |
| O=C(O)c1ccc(CO)o1 | inactive | inactive | inactive | inactive | inactive | inactive |  | inactive | inactive |  |
| Cc1cc(C(=C2C=CC(=Nc3ccc(S(=O)(=O)O)cc3S(=O)(=O)O)C=C2)c2ccc(Nc3ccc(S(=O)(=O)O)cc3)cc2)ccc1N | inactive | inactive | inactive | inactive | inactive | inactive | inactive |  |  |  |
| C[Si](NC1CCCCC1)(NC1CCCCC1)NC1CCCCC1 | inactive | inactive | inactive | inactive | 27.3 µM (active) |  | inactive | inactive | inactive |  |
| CC(=O)N(c1onc(C)c1C)S(=O)(=O)c1ccc(N)cc1 | inactive | inactive | inactive | inactive | inactive | inactive |  | inactive | inactive |  |
| CCOC(=O)/C=C/C(=O)O | inactive | inactive | inactive | inactive | inactive | inactive | inactive | inactive | inactive | inactive |
| Cc1cc(OI)c(C(C)C)cc1-c1cc(C(C)C)c(OI)cc1C | inactive | inactive | inactive | inactive | inactive | inactive |  | inactive | inactive |  |
| C[N+]1(C)CCC(=C(c2ccccc2)c2ccccc2)CC1 | inactive | inactive | inactive | inactive | inactive | inactive |  | inactive | inactive |  |
| CCCCCCOC(=O)C(C)C | inactive | inactive | inactive | inactive | inactive | inactive |  | inactive | inactive |  |
| O=S1OCCO1 | inactive | inactive | inactive | inactive | inactive | inactive | inactive | inactive | inactive |  |
| CCN(CC)CCNC(=O)c1ccc(NC(C)=O)cc1 | inactive | inactive | inactive | inactive | inactive | inactive | inactive |  |  | inactive |
| O=C(O)c1snc(Cl)c1Cl | inactive | inactive | inactive | inactive | inactive | inactive |  | inactive | inactive |  |
| CC#N | inactive | inactive | inactive | inactive | inactive | inactive |  | inactive | inactive |  |
| CC1(C)C(=O)N(Br)C(=O)N1Cl | inactive | inactive | inactive | inactive | inactive | inactive |  | inactive | inactive |  |
| O=C(/C=C/c1ccccc1)OCCCc1ccccc1 | inactive | inactive | inactive | inactive | inactive | inactive | inactive | inactive | inactive |  |
| NCC1CCCC(CN)C1 (centres undefined) | inactive | inactive | inactive | inactive | inactive | inactive |  |  |  | inactive |
| CCOC(=O)CC(=O)C(=O)OCC | inactive | inactive | 48.6 µM (active) |  | 8.63 µM (active) |  | inactive | inactive | inactive | 1.54 µM (active) |
| CC1(C)O[C@@H]2C[C@H]3[C@@H]4CCC5=CC(=O)C=C[C@]5(C)[C@H]4[C@@H](O)C[C@]3(C)[C@]2(C(=O)CO)O1 | inactive | inactive | inactive | inactive |  | inactive | inactive | inactive | inactive |  |
| Cc1cc(S(=O)(=O)O)ccc1N=Nc1c(O)ccc2ccccc12 | inactive | inactive | inactive | 30.6 µM (active) |  | inactive |  | inactive |  |  |
| CC(C)(C)CC(C)(C)c1ccc(OCCO)cc1 | 15.3 µM (active) | inactive | 43 µM (active) | 30.5 µM (active) |  |  | inactive |  |  | inactive |
| COC(OC)(C(=O)c1ccccc1)c1ccccc1 | inactive | inactive | inactive | inactive |  | inactive |  | inactive | inactive |  |
| CNCCCC1c2ccccc2C=Cc2ccccc21 | 9.44 µM (active) | inactive | 11.9 µM (active) |  | 23.7 µM (active) | 18.8 µM (active) | inactive | inactive | 26.6 µM (active) |  |
| CSc1ccc(Oc2ccc(S(N)(=O)=O)cc2CN(C)C)cc1C | 5.45 µM (active) | inactive |  | inactive | 38.6 µM (active) | 27.3 µM (active) | inactive | inactive |  | inactive |
| CCCOCCOCCO | inactive | inactive | inactive | inactive |  | inactive | inactive | inactive | inactive |  |
| CCCCN(CCCC)CCCOC(=O)c1ccc(N)cc1 | inactive | inactive | inactive | inactive |  | inactive |  | inactive |  |  |
